Inconclusive results are not listed. Unmarked numbers belong to inactive results. Activity calls are given as the source filed them. Calls come from the whole dose curve.
% is set by controls: 0 for no effect and ±100 for the full control effect.

This assay is described as follows: qHTS assay for small molecule agonists of the antioxidant response element (ARE) signaling pathway - cell viability counter screen (AID 743203). Note: nearly all actives have a fitted effect of over 55% in size. Conditions: ARE-bla HepG2 viability, CellTiter-Glo luminescence, 16 h; series mostly up to 73.3 µM. An excerpt: National Center for Advancing Translational Sciences [NCATS]
NIH Chemical Genomics Center [NCGC]
U.S. Environmental Protection Agency [EPA]
National Institutes of Environmental Health Sciences [NIEHS]
National Toxicology Program [NTP]
U.S. Food and Drug Administration [FDA]
Oxidative stress has been implicated in the pathogenesis of a variety of diseases ranging from cancer to neurodegeneration. The antioxidant response element (ARE) signaling pathway plays an important role in the amelioration of oxidative stress. The CellSensor ARE-bla HepG2 cell line (Invitrogen) can be used for analyzing the Nrf2/antioxidant response signaling pathway. Nrf2 (NF-E2-related factor 2) and Nrf1 are transcription factors that bind to AREs and activate these genes. The CellSensor ARE-bla Hep G2 cell line contains a beta-lactamase reporter gene under control of the Antioxidant Response Element (ARE) stably integrated into HepG2 cells. The activation of the report gene under culture conditions can be detected by fluorescence intensity. This cell line has been used to screen the Tox21 10K compound library to identify agonists that induce oxidative stress. The cytotoxicity of the Tox21 compound library against the ARE-bla cell line was tested in parallel by measuring the cell viability using CellTiter-Glo assay (Promega, Madison, WI) in the same wells.
Tox21 Assay Protocol Summary:
ARE-bla HepG2 cells were dispensed at 2,000 cells/5 ul/well in 1536-well white wall/solid bottom plates using a Multidrop Combi (ThermoFisher Scientific, Waltham, MA) dispenser. After the assay plates were incubated at 37C/5% CO2 for 5 hrs, 23 nL of compounds dissolved in DMSO, positive controls or DMSO only was transferred to the assay plate by a pintool work station (Kalypsys, San Diego, CA). The plates were incubated at 37C/5% CO2 for 16 hrs, followed by addition of 4 ul/well of CellTiter-Glo reagent into the assay plates using a Flying Reagent Dispenser (Aurora Discovery, San Diego, CA). After 30 min incubation at room temperature, the luminescence intensity in the assay plates was measured using a ViewLux (PerkinElmer, Shelton, CT) plate reader.
Turning to `CC12CCCC=C1C(=O)OC2=O` (stereo not given), the result was inactive. Take `CC(C)OC(=O)C(C(=O)OC(C)C)=C1SC=CS1`: the result was inactive. For `O=S(=O)(O)CC(O)CCl` (stereo not given), the result was inactive. For the compound `CCCCc1ccc(Cl)cc1`, the result was inactive. On the same count and under the same terms, the result for `N=C(N)N` reads “inactive”; that for `CC(C)(C)C(=O)NCCCC(=O)O`, “inactive”. Regarding `CCCC(=O)OC`, the compound was called inactive. Turning to `CCCCCCCOC(C)=O`, the call was inactive. Still for that read-out and setting: the result for `CN1CCN(C(=O)C2CCCCC2)CC1` reads “inactive”; that for `CCC(C)(C)C`, “inactive”; that for `N#CC1(N)CCCCC1`, “inactive”. On to `CSC(=O)c1cccc2nnsc12`, for which the compound was classed as inactive. As to `COC(C)(C)CC(C)=O`, the result was inactive. For `O=C(O)Cc1c(Cl)ccc(Cl)c1Cl`, the compound was called inactive. Take `CCOC(=O)[C@H](CCc1ccccc1)N[C@H]1CS[C@H](c2cccs2)CN(CC(=O)O)C1=O`: the compound was called inactive.

On to `COc1ccc2cc(CCC(C)=O)ccc2c1`, for which the result was inactive. `CCc1ncc(C)[nH]1`: the compound was classed as inactive. For `COC(=O)C(c1ccccc1Cl)N1CCc2sccc2C1` (stereo not given), the compound was classed as inactive.

`C/C=C(\C)C=O`: the outcome was inactive. Take `CC(=O)SC[C@@H](C)C(=O)N1CCC[C@H]1C(=O)N[C@@H](Cc1ccccc1)C(=O)O`: the result was inactive. As to `CN(C)CCc1c[nH]c2ccc(CS(=O)(=O)N3CCCC3)cc12`, the outcome was inactive. For the compound `CC(C)(C)OC(=O)c1ccccc1C(=O)O`, the call was inactive. Regarding `CN(C)CCC[C@@]1(c2ccc(F)cc2)OCc2cc(C#N)ccc21`, the compound was classed as inactive. Consider `CC(C)C(C)C`, for which the compound was called inactive. For the compound `CC(C)CC(O)Cc1ccccc1` (stereo not given), the call was inactive. For the compound `CC(C)(C)OC=O`, the compound was called inactive. Regarding `CCCC(=O)CC`, the call was inactive. Turning to `Cc1cc(=O)oc2cc(O[C@@H]3SC[C@@H](O)[C@H](O)[C@H]3O)ccc12`, the result was inactive.

Take `Clc1cc(Cl)c(Cl)c(Cl)c1Cl`: the result was inactive. Consider `CCCCOCCCC`, for which the call was inactive. Turning to `Cc1ccc(N)nc1`, the result was inactive. For `CC1(C)CC(N)CC(C)(C)N1`, the compound was called inactive.

For `CN(C)c1cc(NC(=O)CNC(C)(C)C)c(O)c2c1C[C@H]1C[C@H]3[C@H](N(C)C)C(=O)C(C(N)=O)=C(O)[C@@]3(O)C(=O)C1=C2O`, the call was inactive. Turning to `C/C=C(\C)C(=O)OC/C=C(\C)CCC=C(C)C`, the call was inactive. In the case of `c1cc2ccc3ccc4ccc5cccc6c(c1)c2c3c4c56`, the viability change, negative = cytotoxic is 6.8% [at 3.74 µM]. With `NNC(=O)CCCCC(=O)NN`, the compound was classed as inactive. Take `O=C(O)CCC(=O)Nc1ccc(S(=O)(=O)Nc2nccs2)cc1`: the compound was classed as inactive. With `CC(=O)/C=C/C=C1/C2CCC(C2)C1(C)C` (stereo not given), the compound was called inactive. The same measure, in the same setting: the result for `CC(C)OCCO` reads “inactive”; that for `O=C1Nc2ccccc2C1=O`, “inactive”.

For the origin of these results see PubChem BioAssay (Tox21).
